Drawing on PubChem BioAssay, this text covers composite z-score and z-score for 17 molecules.

Activity calls are given as the source filed them.

The nature of experiment [1]: binders of probe aFSTL3 on microarray, primary screen, stem cell growth factor project, biochemical, small-molecule microarray, fluorescence 635/667 (AID 1064).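 Also: measures binding of the biotinylated anti-FSTL3 antibody to printed compounds.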 Conditions: higher = more signal.
A short description of experiment [2]: binders from COS7 lysate, DM2A8 probe, primary screen, torsin A project, cell lysate, small-molecule microarray, fluorescence 635/667 (AID 1065). Conditions: higher = more signal, COS7 lysate expressing mutant human TOR1A.
Experiment [3] can be described thus: binders of probe aFGF2 on microarray, primary screen, stem cell growth factor project, biochemical, small-molecule microarray, fluorescence 635/667 (AID 1067).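 Also: measures binding of biotinylated aFGF2 protein to printed compounds on slides; z-score merges feature fluorescence and signal-to-noise across triplicate slides.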 Conditions: higher = more signal.
The nature of experiment [4]: binders of probe aFGF10 on microarray, primary screen, stem cell growth factor project, biochemical, small-molecule microarray, fluorescence 635/667 (AID 1071).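 Also: score merges 667 nm spot intensity and signal to noise from triplicate slides.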 The following applies: higher = more signal.
Experiment [5] concerns the target Neurogenic locus notch homolog protein 2 (Homo sapiens) (UniProt Q04721). Briefly: Notch2 binders on small-molecule microarrays, primary screen, biochemical, small-molecule microarray, 635 nm fluorescence, stem cell growth factors (AID 1073). The following applies: Notch2 binding, higher = more signal.
Experiment [6] concerns the target Pro-neuregulin-1, membrane-bound isoform (Homo sapiens) (UniProt Q02297). Briefly: NRG1 binders on small-molecule microarrays, primary screen, psychiatric disease protein project, biochemical, small-molecule microarray, fluorescence 635/667 (AID 1075).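 Also: score combines 667 nm spot fluorescence with signal to noise.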 Conditions: NRG1 binding, 635 nm fluorescence, higher = more signal.
The test system of experiment [7] is Neuregulin-1 EGF-like domain. Put plainly: binders of neuregulin-1 EGF-like domain, primary screen, biochemical, small-molecule microarray, 635 nm fluorescence (AID 1081).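 Also: binding of the protein to compounds printed on small-molecule microarray slides.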 Conditions: small-molecule microarray binding, higher = more signal.
Experiment [8] in a line: FRG1 promoter luciferase signal modulators, primary screen, FRG1 inhibition for FSHD, cell-based, C2C12 myotubes, firefly/Renilla luciferase, luminescence (AID 1084). Conditions: higher = more signal, called active from +8 up or from −8 down.
Experiment [9] can be described thus: binders of probe aFST on microarray, primary screen, stem cell growth factor project, biochemical, small-molecule microarray, fluorescence 635/667 (AID 1086).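 Also: score merges 667 nm fluorescence with signal-to-noise of each printed compound spot.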 The following applies: higher = more signal.
Experiment [10] in a line: binders of probe aHhip on microarray, primary screen, stem cell growth factor project, biochemical, small-molecule microarray, fluorescence 635/667 (AID 1087).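 Also: score merges spot fluorescence at 667nm with spot signal to noise ratio.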 Conditions: higher = more signal.

Neurogenic locus notch homolog protein 2 (Homo sapiens), sequence (Q04721 whole entry, looked up, canonical isoform): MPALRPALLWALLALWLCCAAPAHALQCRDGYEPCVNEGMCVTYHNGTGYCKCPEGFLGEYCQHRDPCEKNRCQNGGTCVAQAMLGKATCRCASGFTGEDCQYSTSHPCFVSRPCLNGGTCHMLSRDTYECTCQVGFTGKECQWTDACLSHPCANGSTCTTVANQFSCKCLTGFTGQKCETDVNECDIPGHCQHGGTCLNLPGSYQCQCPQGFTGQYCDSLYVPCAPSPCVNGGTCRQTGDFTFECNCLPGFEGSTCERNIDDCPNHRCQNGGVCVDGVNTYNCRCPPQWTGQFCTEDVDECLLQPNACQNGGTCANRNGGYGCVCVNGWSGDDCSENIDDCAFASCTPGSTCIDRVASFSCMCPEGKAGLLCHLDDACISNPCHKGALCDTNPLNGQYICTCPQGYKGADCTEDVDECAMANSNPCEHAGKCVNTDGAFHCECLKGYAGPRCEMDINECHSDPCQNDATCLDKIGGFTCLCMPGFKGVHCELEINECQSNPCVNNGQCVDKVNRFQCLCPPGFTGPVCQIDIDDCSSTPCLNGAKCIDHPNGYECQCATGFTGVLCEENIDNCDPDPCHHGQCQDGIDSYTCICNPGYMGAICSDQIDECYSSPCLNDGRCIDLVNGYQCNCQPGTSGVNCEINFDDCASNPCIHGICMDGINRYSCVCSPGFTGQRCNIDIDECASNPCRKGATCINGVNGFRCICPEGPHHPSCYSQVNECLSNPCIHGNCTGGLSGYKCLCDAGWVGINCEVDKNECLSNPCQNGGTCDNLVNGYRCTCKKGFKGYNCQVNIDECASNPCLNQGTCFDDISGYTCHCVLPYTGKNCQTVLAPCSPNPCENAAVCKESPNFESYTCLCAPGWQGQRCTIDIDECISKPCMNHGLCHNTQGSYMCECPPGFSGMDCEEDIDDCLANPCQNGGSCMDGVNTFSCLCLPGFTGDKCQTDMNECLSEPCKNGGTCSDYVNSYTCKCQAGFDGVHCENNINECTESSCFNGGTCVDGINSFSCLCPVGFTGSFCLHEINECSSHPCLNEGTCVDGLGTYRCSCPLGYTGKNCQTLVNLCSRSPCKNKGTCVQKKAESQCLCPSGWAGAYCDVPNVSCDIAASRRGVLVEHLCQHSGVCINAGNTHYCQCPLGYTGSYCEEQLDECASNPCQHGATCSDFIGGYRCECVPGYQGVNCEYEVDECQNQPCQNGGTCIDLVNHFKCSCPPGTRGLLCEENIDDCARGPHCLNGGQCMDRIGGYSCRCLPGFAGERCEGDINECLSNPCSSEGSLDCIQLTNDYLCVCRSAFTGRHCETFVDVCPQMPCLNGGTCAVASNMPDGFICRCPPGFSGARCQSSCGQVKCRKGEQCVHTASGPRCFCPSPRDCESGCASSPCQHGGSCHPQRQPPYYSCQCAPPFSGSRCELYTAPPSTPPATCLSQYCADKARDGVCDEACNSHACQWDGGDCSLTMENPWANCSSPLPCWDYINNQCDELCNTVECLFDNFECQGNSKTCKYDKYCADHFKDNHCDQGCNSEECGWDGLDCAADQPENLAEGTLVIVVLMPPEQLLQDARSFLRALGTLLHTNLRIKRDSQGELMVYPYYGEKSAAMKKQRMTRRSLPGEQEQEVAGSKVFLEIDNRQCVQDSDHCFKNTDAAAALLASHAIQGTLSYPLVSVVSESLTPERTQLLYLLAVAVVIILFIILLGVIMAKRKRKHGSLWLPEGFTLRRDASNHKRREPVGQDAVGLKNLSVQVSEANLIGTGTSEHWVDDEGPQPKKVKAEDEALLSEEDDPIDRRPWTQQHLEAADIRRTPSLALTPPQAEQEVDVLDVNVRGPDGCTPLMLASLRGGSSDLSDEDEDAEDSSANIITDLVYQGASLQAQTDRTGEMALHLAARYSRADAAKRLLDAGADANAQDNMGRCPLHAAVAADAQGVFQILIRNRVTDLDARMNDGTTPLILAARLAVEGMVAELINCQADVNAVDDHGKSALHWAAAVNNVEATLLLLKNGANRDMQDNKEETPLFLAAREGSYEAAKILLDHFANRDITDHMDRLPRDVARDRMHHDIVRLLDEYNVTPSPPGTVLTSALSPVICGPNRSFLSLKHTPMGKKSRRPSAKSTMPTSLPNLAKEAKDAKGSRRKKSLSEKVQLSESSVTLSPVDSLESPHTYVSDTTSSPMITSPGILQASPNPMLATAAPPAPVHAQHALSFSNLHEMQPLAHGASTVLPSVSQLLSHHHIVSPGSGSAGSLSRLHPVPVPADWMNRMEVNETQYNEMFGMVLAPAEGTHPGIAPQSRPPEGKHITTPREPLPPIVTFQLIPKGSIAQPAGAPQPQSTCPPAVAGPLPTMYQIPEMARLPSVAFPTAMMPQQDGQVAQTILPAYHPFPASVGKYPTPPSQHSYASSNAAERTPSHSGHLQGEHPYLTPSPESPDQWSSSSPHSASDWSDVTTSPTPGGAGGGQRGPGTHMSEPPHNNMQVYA
Pro-neuregulin-1, membrane-bound isoform (Homo sapiens), sequence (Q02297 whole entry, looked up, the tested form may be a part, canonical isoform): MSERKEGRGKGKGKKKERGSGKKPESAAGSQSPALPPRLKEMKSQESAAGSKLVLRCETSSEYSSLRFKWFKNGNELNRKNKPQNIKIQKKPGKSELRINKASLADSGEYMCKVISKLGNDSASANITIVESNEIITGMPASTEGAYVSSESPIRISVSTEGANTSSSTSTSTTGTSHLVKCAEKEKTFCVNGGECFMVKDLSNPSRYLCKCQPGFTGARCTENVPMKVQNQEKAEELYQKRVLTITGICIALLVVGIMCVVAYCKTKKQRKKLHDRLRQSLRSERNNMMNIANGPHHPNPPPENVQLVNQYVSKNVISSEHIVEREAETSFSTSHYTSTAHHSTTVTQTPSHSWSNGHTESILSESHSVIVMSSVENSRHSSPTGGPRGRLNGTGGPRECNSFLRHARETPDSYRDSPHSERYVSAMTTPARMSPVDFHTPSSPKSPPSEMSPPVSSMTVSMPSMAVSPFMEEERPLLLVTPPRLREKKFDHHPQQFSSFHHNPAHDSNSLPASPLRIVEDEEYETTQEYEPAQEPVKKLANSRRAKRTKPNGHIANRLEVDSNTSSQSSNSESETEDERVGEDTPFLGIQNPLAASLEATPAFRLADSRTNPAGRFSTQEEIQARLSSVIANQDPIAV

Turning to `CC(=CC1CCCCC1)[C@@H](NC(=O)c1cccnc1)c1ccc(-c2ccccc2)cc1`, the composite z-score in [1] was 0.365; in experiment [2], -0.545; in experiment [3], 0.0021; in [4], -0.25; in [5], 0.142; in experiment [6], 0.0657. Moreover, the composite z-score is -0.362 in experiment [7], 0.281 in experiment [9] and -0.194 in [10]. Moreover, the z-score in [8] was -0.972 (inactive).

`CCCCC(=C=CC[C@H](O)c1cccc(OCCO)c1)C[C@H](O)c1ccccn1`: the composite z-score in experiment [1] was -0.37; in experiment [2], 0.0714; in experiment [3] it was -0.112; in [4], 0.528; in [5] it was -0.202; in experiment [6] it was 0.163. The values for the composite z-score in [7], in experiment [9] and in experiment [10] were 0.719, -0.157 and -0.236, respectively. Further, in experiment [8], the z-score is -0.692 (inactive).

For `Cc1ccc([C@H]2C(C(=O)O)=CCN2S(=O)(=O)c2ccc(C)cc2)cc1`, the composite z-score in experiment [1] is -0.0451; in [2], 0.0722; in experiment [3], -0.0271; in experiment [4], 0.231; in experiment [5], 0.539; in [6] it was 1.24. Besides, the composite z-score in experiment [7] is 1.1; in experiment [9] it was 0.224; in [10], -0.0305. Further, in experiment [8], the z-score was -0.186 (inactive).

With `COCC(=C=CC[C@H](O)c1cccc(OCCO)c1)C[C@H](O)c1cc(Cl)cc(Cl)c1O`, the composite z-score is -0.173 in experiment [1]; 0.0375 in [2]; -0.045 in [3]; 0.502 in [4]; 0.524 in experiment [5]; 0.79 in experiment [6]. The results for the composite z-score in experiment [7], in [9] and in [10] were 1.38, 0.181 and -0.281, respectively. For the same molecule, in experiment [8], the z-score is -0.578 (inactive).

For the molecule `O=C(O)[C@H]1C[C@H]2C(=O)N3CCC[C@H]3C(=O)N2[C@H]1c1ccc(O)cc1`, the composite z-score is 1.22 in experiment [1]; -0.104 in [2]; -0.195 in experiment [3]; -0.929 in experiment [4]; -2.12 in [5]; -0.0857 in [6]. In addition, the results for the composite z-score in experiment [7], in [9] and in [10] were 0.804, -0.834 and 0.147, respectively. Further, the z-score in experiment [8] is -0.305 (inactive).

On to `COCCOC(=O)N1C(=O)[C@@]2(c3cc(C#Cc4ccc(OC)cc4)ccc31)[C@H](c1ccc(O)cc1)N1[C@H](c3ccccc3)[C@H](c3ccccc3)OC(=O)[C@H]1[C@@H]2C(=O)Nc1nc2ccccc2s1`, for which the composite z-score in experiment [1] is -0.304; in experiment [2], 0.262; in experiment [3], -0.0724; in [4], 0.554; in experiment [5], 1.29; in [6], 1.06. Also, the composite z-score in experiment [7] is 1.24; in experiment [9] it was 0.251; in experiment [10], -0.249. In [8], the z-score was 2.63 (inactive).

Regarding `CCCCN1CC=CC23O[C@@H]4/C=C\CCCOC(=O)C4[C@H]2C(=O)N(CCCCCO)[C@@H]3C1=O` (stereo not given in full), the composite z-score is 0.485 in experiment [1]; -0.465 in [2]; -0.0985 in experiment [3]; -0.0739 in experiment [4]; -0.901 in experiment [5]; -1.18 in experiment [6]. Moreover, the figures for the composite z-score in experiment [7], in experiment [9] and in experiment [10] were 1.26, -0.804 and -0.249, respectively. Further, the z-score in [8] was 0.368 (inactive).

Take `CCOc1cc(C(O)C2C=CC3C(=O)N(c4ccccc4)C(=O)C3N2Nc2ccc(C(C)C)cc2)ccc1O` (stereo not given): the composite z-score in [1] is 0.0696; in experiment [2], 0.201; in experiment [3], -0.0254; in experiment [4], 0.707; in [5], 1.52; in experiment [6], 1.36. Also, the composite z-score in experiment [7] was 1.31; in experiment [9] it was 1.17; in experiment [10], -0.0237. Besides, the z-score in experiment [8] was 0.698 (inactive).

On to `COCCOC(=O)N1C(=O)[C@@]2(c3ccccc31)[C@H](c1ccc(OCCO)cc1)N1[C@H](c3ccccc3)[C@H](c3ccccc3)OC(=O)[C@H]1[C@@H]2C(=O)N1CCc2cc(OC)c(OC)cc2C1`, for which the composite z-score was -0.128 in experiment [1]; 0.974 in experiment [2]; 0.123 in experiment [3]; 1.15 in experiment [4]; 1.33 in experiment [5]; 1.29 in experiment [6]. The composite z-score in [7] was 1.28; in experiment [9], 0.799; in experiment [10], 0.176. Moreover, the z-score in experiment [8] was -1.82 (inactive).

For `COCCCNC(=O)[C@@]1(Sc2ccc(C)cc2)CC(=O)N(Cc2ccccc2Cl)[C@@H]1c1ccc(CO)cc1`, the composite z-score in experiment [1] is 0.59; in [2], 2.15; in experiment [3], -0.119; in experiment [4], 0.429; in experiment [5], 0.307; in experiment [6] it was 1.14. The composite z-score in experiment [7] was 0.938; in experiment [9], 0.393; in experiment [10], -0.0645. In experiment [8], the z-score is -2.45 (inactive).

With `O=C1NC(=O)C2C1C=CC(C(O)C1CC=CCC1)N2Nc1ccccn1` (stereo not given), the composite z-score in [1] was 0.0882; in [2] it was 0.922; in experiment [3], 0.135; in [4], 0.938; in experiment [5] it was 1.2; in [6], -0.0625. Further, the composite z-score in [7] is 1.11; in experiment [9], 0.324; in experiment [10], -0.445. Further, the z-score in experiment [8] is 0.845 (inactive).

`CCOC(=O)C1=CCC(c2ccc(F)cc2)N(S(=O)(=O)c2ccc(C)cc2)C1` (stereo not given): the composite z-score in experiment [1] is 0.605; in [2] it was 0.816; in experiment [3], 0.0198; in experiment [4], -0.105; in experiment [5], 0.552; in [6], 0.199. Further, the composite z-score in experiment [7] is 0.116; in [9], 0.135; in experiment [10], -0.226. The z-score in experiment [8] is -2.7 (inactive).

For `C[N+](C)(C)CCCCCCNC(=O)[C@H]1C[C@H]2C(=O)N[C@@H](Cc3ccccc3)C(=O)N2[C@H]1c1cccc(OCCO)c1`, the composite z-score in experiment [1] is -0.429; in [2], 0.652; in [3] it was -0.0266; in experiment [4], 0.293; in [5], 0.357; in experiment [6], 0.318. The composite z-score in experiment [7] is 1.31; in experiment [9], -0.0975; in [10], -0.0645. Besides, the z-score in experiment [8] is 3.64 (inactive).

On to `CCCCCN1CC=CC23O[C@@H]4C=CCOC(=O)[C@@H]4[C@H]2C(=O)N(C(C)CO)[C@@H]3C1=O` (stereo not given in full), for which the composite z-score in experiment [1] is 0.484; in experiment [2] it was 1.52; in experiment [3], -0.195; in [4], -0.109; in experiment [5], -0.825; in [6], 0.913. Further, the composite z-score was 1.49 in experiment [7], -0.637 in experiment [9] and -0.399 in experiment [10]. In experiment [8], the z-score is -0.02 (inactive).

`CCOC(=O)C[C@H]1[C@H](OC(=O)c2ccc(C(=O)c3ccccc3)cc2)[C@@H](NC(=O)c2ccccc2)c2cc(OCCCO)ccc2N1C(=O)c1ccccc1`: the composite z-score was -0.481 in [1]; 0.0554 in experiment [2]; -0.0376 in [3]; 0.683 in [4]; 0.783 in experiment [5]; 0.636 in experiment [6]. Besides, the composite z-score in experiment [7] was 0.935; in [9], 0.204; in experiment [10] it was 0.0053. Further, the z-score in experiment [8] was -1.48 (inactive).

In the case of `C=CC[C@]12N=C(c3ccc(OCCCO)cc3)O[C@H]1c1ccccc1N(CCS(=O)(=O)c1ccccc1)C2=O`, the composite z-score was 0.288 in [1]; -0.312 in experiment [2]; 0.0124 in [3]; -0.0268 in experiment [4]; 1.07 in experiment [5]; 1.13 in [6]. The composite z-score was 1.32 in experiment [7], 0.0964 in experiment [9] and -0.3 in experiment [10]. Moreover, the z-score in experiment [8] is -3.1 (inactive).

For `CO[C@H]1O[C@H](CO)[C@@H](OC(=O)Nc2ccccc2-c2ccccc2)[C@H](OC(=O)Nc2ccccc2-c2ccccc2)[C@@H]1OC(=O)Nc1ccccc1-c1ccccc1`, the composite z-score was 0.0212 in experiment [1]; 0.503 in [2]; -0.152 in [3]; 1.03 in experiment [4]; 1.1 in experiment [5]; 1.35 in [6]. Besides, the composite z-score in experiment [7] is 1.19; in experiment [9] it was 0.807; in [10], -0.189. Besides, the z-score in experiment [8] was 0.722 (inactive).
